Screening data: PubChem BioAssay, National Center for Advancing Translational Sciences (NCATS)
Shown is part of a subset that was picked to be rich in hits.
Lassa entry inh: blocks Lassa virus binding to or entry into cells; Lassa virus pseudotype entry inhibition, cell reporter; actives 1.2% (n = 300,000); AID 540256; Potency, µM (highest dose often 37.9 µM), inactives show at the top dose activity change, negative = inhibition, actives largely listed as inhibitors; calls by dose curve; tested in HEK293 cells; also: potency is read from the fitted curve at half-maximal effect; % is scaled to controls: 0 for no effect and ±100 for the full control effect; nearly all actives have a fitted effect of over 50% in size
VACV Venus inh: inhibitors of vaccinia virus (Venus reporter). Potency, µM (highest dose often 36.5 µM), without a hit: at the top dose activity change, negative = inhibition, usual class: inhibitors. Vaccinia virus Venus reporter expression, fluorescence. AID 720580. actives 0.46% (n = 330,000); calls by dose curve; tested in A549 cells; also: potency is read from the fitted curve at half-maximal effect; % is scaled to controls: 0 for no effect and ±100 for the full control effect; nearly all actives have a fitted effect of over 30% in size
Vaccinia mCherry: inhibitors of vaccinia virus infection (mCherry reporter signal); Vaccinia virus mCherry reporter infection, fluorescence; Potency, µM (titrated, usually from 36.5 µM), without a hit: top-dose activity change, negative = inhibition, actives largely listed as inhibitors; actives 0.63% (n = 310,000); calls by dose curve; tested in A549 cells; also: potency is read from the fitted curve at half-maximal effect; % is scaled to controls: 0 for no effect and ±100 for the full control effect; nearly all actives have a fitted effect of over 35% in size
Marburg entry inh: inhibitors of Marburg virus binding or cell entry | Marburg virus pseudotyped entry inhibition, cell reporter | Potency, µM (series often up to 37.8 µM), for the others: at the top dose activity change, negative = inhibition, most hits filed as inhibitors | actives 1.8% (n = 300,000) | AID 540276; calls by dose curve; tested in HEK293 cells; also: potency is read from the fitted curve at half-maximal effect; % is scaled to controls: 0 for no effect and ±100 for the full control effect
Shiga toxin inh: inhibitors of Shiga toxin in Vero cells; Vero cells, Shiga toxin protein synthesis inhibition reporter; inhibition, % at 38.7 µM; actives 9.2% (n = 290,000); in the data active = inhibition mostly above about 28%, no sharp cut-off; inactive = mostly below about 43%; also: 0% is about no effect
CHX counter: counter-screen hit for Shiga toxin inhibitors, cycloheximide; cell reporter, cycloheximide protein synthesis inhibition counterscreen; actives 12% (n = 300,000); max response, %; in the data active = max response mostly above about 13%, no sharp cut-off; inactive = mostly below about 14%; also: read at 38.3 µM for the half of the compounds with a filed dose; 0% is about no effect
* hit, by the source's call; i = inactive; ? = inconclusive; . = not tested or not shown; [ ] = remark or other dose.

SMILES | Lassa entry inh | VACV Venus inh | Vaccinia mCherry | Marburg entry inh | Shiga toxin inh | CHX counter
CCOc1ccccc1NC(=O)Cn1c(=O)nc(-c2ccccc2F)c2cc(Cl)ccc21 | ? | -18.3% | -2.8% | . | . | .
Nc1n[nH]c(N)c1N=Nc1cccc(C(F)(F)F)c1 | . | . | . | . | 22.3 | 14.6
CCc1nc(-c2cc(S(=O)(=O)N3CCN(c4ccccc4)CC3)ccc2OC)no1 | 21.0%[46.1 µM] | -12.4% | -22.4% | 21.7%[46.1 µM] | . | .
CC(=NC(C)C)C1=C(O)CCC1=O | -12.1% | 0.5% | . | 17.8% | 2.3 | 1.6
Cc1cc(NC(=O)NC2CC(=O)N(c3ccc4c(c3)OCCO4)C2)no1 (stereo unspecified) | 12.4%[46.1 µM] | 12.9% | i | 0.1%[46.1 µM] | -7.7 | -5.2
Nc1nonc1C(=O)N/N=C/c1ccc([N+](=O)[O-])o1 | ? | ? | ? | ? | 76.2* | 44.4*
CCCCN(C)C(=S)Nc1ccc2nc(N3CCN(CC)CC3)cc(C)c2c1 | . | -22.7% | -34.9% | . | 82.3* | 12.6
COc1ccc(CNC(=O)CCn2nc(C)c3c(C)n(-c4ccccc4)nc3c2=O)cc1OC | 3.3%[46.1 µM] | -15.7% | -21.3% | . | . | .
Cc1c(C(=O)O)cccc1-c1ccc(/C=C2/NC(=O)N(c3ccccc3)C2=O)o1 | . | -2.6% | i | . | 40.5 | 28.4*
CN(C)C=Nc1ccccc1C1C=NNC1=O (stereo unspecified) | . | . | . | . | 52.0* | 22.9*
Cc1ccc(-n2c(C)csc2=N)cc1 | -15.8% | . | . | ? | 54.9* | 55.8*
CC1(C)CC(=O)c2cc(C(=O)NCCc3ccccc3)c(=O)[nH]c2C1 | . | -14.0% | 19.5% | . | . | .
COc1ccc(NC(=O)c2ccccc2OCc2c(C)noc2C)cc1OC | 5.1% | -16.3% | -0.9% | -4.6% | -7.3 | 1.8
CC(=C/c1ccc(C(C)C)cc1)/C=N/NC(=O)c1ccncc1 | ? | . | . | 1.5% | 84.1* | 35.5*
CCOc1ccc(/C=N/n2cc(-c3ccccc3)[nH]c2=S)cc1 | -0.7% | ? | ? | 0.1% | 28.5 | 18.6*
O=C(O)c1ccccc1C(=O)Nc1cc(-c2ccccc2)[nH]n1 | 21.4% | 3.6% | -4.9% | ? | -2.3 | 1.5
COc1cc2[nH]c(=O)n(CCCCCC(=O)N3CCN(c4ccc(Cl)cc4)CC3)c(=O)c2cc1OC | 7.1%[46.1 µM] | -29.7% | ? | -9.8%[46.1 µM] | . | .
CC(=O)c1ccccc1-c1ccc2c(c1)CC(CNC(=O)c1cc(C)on1)O2 (stereo unspecified) | . | -4.8% | -20.0% | . | . | .
CCCCN1c2ccccc2N(CCCO)c2cc(C)nnc21 | -34.4% | -6.7% | -14.2% | ? | 23.1 | 13.7*
COc1ccc(S(=O)(=O)NC(C)C(=O)NCCN2CCOCC2)cc1Cl (stereo unspecified) | 9.4% | -6.0% | -15.2% | ? | -2.2 | -8.5
N#Cc1nc(-c2ccccc2)oc1NCCCn1ccnc1 | ? | -9.8% | -13.9% | -12.2%[46.1 µM] | 70.2 | 16.4*
COCc1ccc(C(=O)N(C)CC2CCCN(CCc3ccc(OC)cc3)C2)o1 (stereo unspecified) | ? | -5.4% | -9.7% | ? | 77.2* | 34.2*
CNC(=O)N(O)C1N(/N=C/c2ccc(N(C)C)cc2)C(=S)SC1(C)C (stereo unspecified) | . | . | . | . | 6.5 | -2.7
O=C(Nc1ccccc1O)c1ccc(Cl)cc1 | 16.8% | -17.5% | -14.5% | ? | 95.4* | 42.0*
COc1cc(/C=C/C(=O)OCC(=O)N2CCCc3ccccc32)ccc1OC(F)F | ? | 1.1% | -24.6% | 19.4%[46.1 µM] | . | .
SMILES | Lassa entry inh | VACV Venus inh | Vaccinia mCherry | Marburg entry inh | Shiga toxin inh | CHX counter
O=c1nc(Nc2ccc(OCc3ccccc3)cc2)sc2ncccc12 | ? | 6.4% | 0.794µM* | ? | 29.3 | -3.5
Cc1cccc(OCCCn2c(CCNC(=O)C3CCCCC3)nc3ccccc32)c1 | -6.8%[46.1 µM] | -16.5%[7.34 µM] | i[7.34 µM] | ? | 47.7 | 10.2
Cc1cccc(N2CC(C(=O)O)CC2=O)c1C (stereo unspecified) | 11.9% | -7.3% | -7.2% | 2.6% | 0.4 | 1.4
Cc1ccc2oc(-c3ccc(C)c(NC(=O)Cc4cccs4)c3)nc2c1 | 0.9% | -7.2% | i | 9.6% | 8.8 | 4.1
Cc1ccccc1OCC(=O)N/N=C/c1cccc2cccnc12 | ? | ? | -25.5% | ? | -22.8 | -2.4
Cn1c(-c2cccc(Br)c2)cnc1NCc1cccc(F)c1 | -15.6%[46.1 µM] | -17.2% | -11.9% | ? | . | .
Cc1ccc(NC(=O)Cn2cccc2)cc1C | 0.8% | . | . | -24.1% | 33.1 | 15.1*
O=C(NC(=S)Nc1cccnc1Cl)c1ccc(Cl)cc1 | ? | -4.8% | i | 7.9%[46.1 µM] | 114.2* | 49.8*
CC(=O)c1cccc(NC(=O)NCCc2ccc(Cl)cc2)c1 | 14.1%[46.1 µM] | -10.7% | i | ? | 38.0* | 21.2
ClC1(Cl)CC1CSc1nnc(-c2ccncc2)o1 (stereo unspecified) | . | . | . | . | 79.4 | 19.3*
O=C(NCCCN1CCCC1=O)c1ccc2c(c1)OCO2 | 11.4% | -5.6% | -6.5% | 10.2% | 59.0* | 15.0*
CCOc1ccccc1NC(=S)NC(=O)c1ccco1 | -4.2%[46.1 µM] | -16.0% | -0.9% | -17.2%[46.1 µM] | 4.4 | 13.8
Cc1nn(C)cc1/C=N/NC(=O)c1ccco1 | 23.5%[46.1 µM] | 6.2% | -12.6% | ? | 82.4* | 38.2*
CCCCC(=O)OCC(=O)c1[nH]c(C)c(C(C)=O)c1C | . | . | . | . | 65.7* | 38.6*
Cc1c(NC(=O)C(C)OC(=O)COc2ccccc2)c(=O)n(-c2ccccc2)n1C (stereo unspecified) | -0.4% | 2.2% | 5.5% | -4.4%[46.1 µM] | -2.4 | 5.8
COc1ccc(Nc2nc(N)nc(CSc3nnc(N)s3)n2)cc1 | 11.6% | . | . | 1.6% | 33.7 | 26.4*
CC(=O)c1c(N=CN(C)C)nc(C)nc1-c1ccccc1 | -9.7% | -8.8% | -10.5% | -0.4% | -11.3 | 0.8
CCC(=O)Nc1cccc(NC(=O)c2ccc3c(c2)OCCO3)c1 | 11.7% | -13.9% | -14.6% | 6.7% | 56.4* | 50.3*
COc1ccc(/C=C/c2ccc3c(Br)ccc(O)c3n2)cc1 | -24.3%[46.1 µM] | -18.7% | -15.9% | ? | 93.9* | 38.8*
COc1ccc(F)cc1-c1cc(C(=O)NCc2cc(C(F)(F)F)cc(C(F)(F)F)c2)[nH]n1 | . | -12.2% | -2.4% | . | . | .
Cc1ccc(C(C)(C)NC(=O)C2CCC(=O)N(CCCN3CCOCC3)C2)cc1 (stereo unspecified) | . | . | . | . | -3.9 | -3.4
COc1ccc(NS(=O)(=O)c2ccc(N3CCOCC3)c(NC(=O)c3ccc(F)cc3)c2)cc1 | ? | -22.1% | -29.0% | 3.55µM* | -18.3 | -0.7
CC(=O)c1ccc(N(CC(=O)NCc2ccc3c(c2)OCO3)C(=O)c2csnn2)cc1 | ? | ? | -20.2% | 2.0%[46.1 µM] | 18.8 | -3.5
O=C1CCC(=O)N1CCCCCc1nc(-c2ccccc2)no1 | -7.5% | -16.4% | . | -0.5% | 64.5 | 40.9*
CN(C)Cc1ccccc1Sc1cccc2ccccc12 | 14.6µM* | -26.3% | ? | 20.6µM* | -9.1 | -7.1
Cc1ncoc1C(=O)N1CCCC(CCC(=O)NCc2ccccc2F)C1 (stereo unspecified) | ? | -18.3% | -5.7% | ? | 0.0 | -1.2
O=C(NC1=NCCS1)c1ccccc1 | ? | 2.5% | -10.4% | -0.5% | 19.9 | 16.8
COc1ccc(NS(=O)(=O)c2cccc(NC(=O)NC3CCCCC3)c2)cc1 | 2µM* | ? | -4.2% | ? | 7.1 | 2.1
CC(C)Sc1nc(-c2cccs2)nc2cc(Cl)ccc12 | . | 0.3% | 1.0% | . | . | .
